64 molecules from PubChem BioAssay AID1851 (National Center for Advancing Translational Sciences (NCATS), 2009) can be followed below.

Out of some 16,000 compounds screened, about 5,800 (36%) were called active. Roughly 23% stayed inconclusive and do not appear here. The list shows a part of the results. A number with no mark means an inactive call. The call rests on the fitted dose curve; in most records, active means well fitted curve in the direction sought with a large enough effect; inconclusive means small, poorly fitted or top-dose-only effect, or effect the other way; inactive means no such curve, though single readings can be large or run the other way.
On the % scale 0 is the no-effect control and ±100 the full control effect.

In the test the target is Cytochrome P450 2C19 (Homo sapiens) (UniProt P33261). Nature of the test: Cytochrome panel assay with activity outcomes. The note with it: recombinant CYP, pro-luciferin dealkylation, luminescence, p450-cyp2c19; series mostly up to 57.1 µM; activity, negative = inhibition: at the top concentration.
Sequence of Cytochrome P450 2C19 (Homo sapiens) (P33261 whole entry, looked up): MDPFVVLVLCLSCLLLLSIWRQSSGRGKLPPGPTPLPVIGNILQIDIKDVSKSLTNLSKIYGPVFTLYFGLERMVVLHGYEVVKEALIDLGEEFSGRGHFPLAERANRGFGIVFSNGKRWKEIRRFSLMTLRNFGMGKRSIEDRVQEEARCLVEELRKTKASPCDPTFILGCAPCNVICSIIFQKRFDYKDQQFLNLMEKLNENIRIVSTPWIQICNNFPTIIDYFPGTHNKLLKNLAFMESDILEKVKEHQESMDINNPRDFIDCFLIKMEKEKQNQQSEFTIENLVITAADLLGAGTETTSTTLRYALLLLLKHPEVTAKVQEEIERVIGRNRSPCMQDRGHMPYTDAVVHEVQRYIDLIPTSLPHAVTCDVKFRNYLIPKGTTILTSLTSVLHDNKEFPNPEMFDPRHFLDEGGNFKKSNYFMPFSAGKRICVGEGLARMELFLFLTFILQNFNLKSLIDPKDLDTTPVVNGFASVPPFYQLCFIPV
Consider `O=c1cnc2cnc(N3CCOCC3)nc2n1Cc1ccc(F)cc1`, for which the AC50 (in general, the concentration at which the activity in the assay is half-maximal) is 3.98 µM (active). In the case of `Cc1ccc(-c2noc(-c3cc4ccccc4oc3=O)n2)cc1`, the “activity, negative = inhibition” value is -22.9%. With `Cc1cnc(NC(=O)CCCc2nc3ccccc3s2)s1`, the AC50 is 7.94 µM (active). With `COc1ccc(OCC(=O)NNC(=O)c2ccc(-c3ccccc3)cc2)cc1`, the “activity, negative = inhibition” value was -9.31%. With `COc1ccccc1CNc1ncnc2ccc(-c3ccccc3CN(C)C)cc12`, the “activity, negative = inhibition” value is -41.1%. On to `c1ccc2c(N3CCNCC3)nc(-c3ccc4c(c3)OCO4)nc2c1`, for which the “activity, negative = inhibition” value is -12%. Take `COC(=O)[C@@]1(Cc2ccc(OC)cc2)[C@H]2c3cc(C(=O)N4CCCC4)n(CCn4cc([N+](=O)[O-])nc4C)c3C[C@H]2CN1C(=O)c1ccccc1`: the “activity, negative = inhibition” value was -20%.

For `Cc1ccc(S(=O)(=O)NCCC(=O)NCc2ccccc2)cc1`, the AC50 was 20 µM (active). `Cc1ccc(-n2c(=O)[nH]cc(C(=O)N3CCc4ccccc43)c2=O)cc1`: the “activity, negative = inhibition” value is -9.61%. Consider `CCCCOc1ccc(CN2CCC(O)CC2)cc1`, for which the “activity, negative = inhibition” value was 6.74%.

Regarding `COc1ccc(S(=O)(=O)N2CCCCCC2)cc1N(C)S(=O)(=O)c1ccc(Cl)cc1`, the AC50 was 5.01 µM (active). The same measure, in the same setting: next, `O=[N+]([O-])c1c(NCCO)cc(Sc2nc3ccccc3s2)c2nonc12`: 2.51 µM (active); `CC(=O)N1CCc2cc(Br)cc(S(=O)(=O)N3CCN(C(=O)c4ccco4)CC3)c21`: 4.47 µM (active). For the molecule `COc1ccc(-c2nc3cnc(N4CCN(C)CC4)nc3n(C)c2=O)cc1`, the “activity, negative = inhibition” value is -40.9%. For `O=C(O)c1cc([N+](=O)[O-])ccc1NCCCc1ccccc1`, the “activity, negative = inhibition” value was -3.04%. `Clc1ccc2c(NCCNc3ccnc4cc(Cl)ccc34)ccnc2c1`: the “activity, negative = inhibition” value is -22.5% [at 11.4 µM]. For the molecule `CN(C)CC(O)COc1ccc(C(C)(C)c2ccc(OCC(O)CN(C)C)cc2)cc1` (centres undefined), the “activity, negative = inhibition” value is -6.76%. With `Cc1ccccc1-n1c(=O)cc(N2CC(C)OC(C)C2)[nH]c1=O` (centres undefined), the “activity, negative = inhibition” value was 3.85%. `Cn1cccc1C(=O)N1CCC[C@@]2(CCN(Cc3nccs3)C2)C1`: the “activity, negative = inhibition” value was -8.84%. With `O=C(c1cnccn1)N1CCC[C@@]2(CCN(Cc3ccncc3)C2)C1`, the concentration at half-maximal activity (AC50) was 10 µM (active). With `C=CCSc1nc2ccccc2n1C(=O)/C=C/c1cc(OC)c(OC)c(OC)c1`, the AC50 is 2.24 µM (active). As to `CCn1c(C)c(C)c2cc(C(=O)Nc3cccc(Cl)c3)ccc21`, the AC50 was 7.08 µM (active). For the molecule `NC(=O)C1(N2CCCCC2)CCN(C(=O)c2ccc(-n3cnnn3)cc2)CC1`, the “activity, negative = inhibition” value was -7.9%. `Cc1cccc(Oc2ncnc3onc(C)c23)c1C`: the AC50 was 5.01 µM (active). Regarding `CCCC/C=C/C(NC(=O)c1cccs1)c1ccccc1` (centres undefined), the AC50 is 1.58 µM (active). On the same count and under the same terms, next, `CN(C)CCCN1c2ccc3ccccc3c2Sc2cccc(Cl)c21`: 5.01 µM (active); `COc1cc(/C=C(\C#N)C(N)=O)cc(CSc2nc3ccccc3s2)c1O`: 3.16 µM (active). `CC[C@@H](c1ccccc1)n1c(=O)n2n(c1=O)[C@H]1[C@H](O)[C@H]3O[C@@H]3/C(=N/OC/C=C(\C)CCC=C(C)C)[C@@H]1CC2`: the activity, negative = inhibition was -35.5% [at 11.4 µM].

As to `Cn1c(Oc2ccccc2)c(C=O)c2ccccc21`, the AC50 is 4.47 µM (active). Take `COc1ccccc1-c1nc(N2CCOCC2)c2ccccc2n1`: the “activity, negative = inhibition” value is -12.8%. Regarding `O=C1C(Cc2ccccc2)NC(=S)N1c1ccccc1` (centres undefined), the AC50 was 3.16 µM (active). Turning to `CC(=O)Nc1nnc(S(N)(=O)=O)s1`, the activity, negative = inhibition was 2.11% [at 25.6 µM]. With `CCCNC(=O)OC[C@@H]1O[C@H](CCON=C(C)C)C=C[C@@H]1Oc1ccc(OC)cc1`, the “activity, negative = inhibition” value was -39.5% [at 11.4 µM]. As for `S=c1[nH]nc(C2CCCCC2)n1/N=C/c1cccs1`, the AC50 was 0.708 µM (active). Turning to `C/C(=N\N=C1\NC(=O)CC(C(=O)O)S1)c1cccs1` (centres undefined), the “activity, negative = inhibition” value was 22.1%. Take `FC(F)(F)c1ccccc1-c1ccc2ncnc(NCc3cccs3)c2c1`: the AC50 is 3.16 µM (active). Still for that read-out and setting: as for `CSc1nsc(SC)c1NC(=O)OCc1ccccc1`, the figure is 0.708 µM (active). Turning to `CC(C)CN1CCC2(CC1)CCN(C(=O)c1ccncc1)CC2`, the “activity, negative = inhibition” value was -12.2%. In the case of `O=C(c1ccc(Oc2ccc(C(F)(F)F)cn2)cc1)N1CCN(c2ccccc2)CC1`, the AC50 is 10 µM (active). On to `NC(Cc1ccccc1)=NCC(=O)O`, for which the activity, negative = inhibition is 18.2% [at 11.4 µM]. With `CC(C)CN1CCCC2(CCN(C(=O)c3cccn3C)CC2)C1`, the “activity, negative = inhibition” value is 23.7%. For `CCOC(=O)c1c(C)n(C)c2ccc(OC(=O)c3ccco3)cc12`, the concentration at half-maximal activity (AC50) was 5.01 µM (active). As to `CC(C)C(=O)N[C@@H]1CCCN1C(=O)/C=C\c1ccccc1`, the activity, negative = inhibition was -31.2% [at 11.4 µM].

In the case of `COc1cc(C(=O)OCC(=O)Nc2cc(C)on2)cc(OC)c1OC`, the “activity, negative = inhibition” value was -28.1%. In the case of `COc1ccccc1NC(=O)[C@H](COCc1ccccc1)NC(=O)OC(C)(C)C`, the concentration at half-maximal activity (AC50) is 3.55 µM (active).

In the case of `Cc1c(C(=O)Nc2cccc(C(F)(F)F)c2)oc2ccc(S(=O)(=O)N3CCOCC3)cc12`, the concentration at half-maximal activity (AC50) is 7.94 µM (active). With `O=CN[C@@H](Cc1cnc[nH]1)C(=O)O`, the activity, negative = inhibition was 6.59% [at 11.4 µM]. Consider `COC(=O)c1cc(OC)c(OC)cc1NC(=S)N1CCCCC1`, for which the concentration at half-maximal activity (AC50) is 6.31 µM (active). Consider `O=C(NCc1ccccc1)c1sc(=S)n2c1[nH]c(=O)c1ccccc12`, for which the AC50 was 11.2 µM (active). In the case of `CO/N=C(/CNC(=O)c1cccc(Cl)c1)c1ccc(Cl)cc1`, the AC50 was 0.708 µM (active). `Cc1cccc(NC(=S)c2nc3ccccc3s2)c1`: the concentration at half-maximal activity (AC50) is 5.62 µM (active).

Turning to `CC1(C)N=C(N)N=C(N)N1CCCCc1ccccc1`, the activity, negative = inhibition is 24% [at 11.4 µM].

Consider `Cc1cc(OCc2nc(N)nc(N)c2-c2ccc(Cl)c(Cl)c2)ccc1[N+](=O)[O-]`, for which the AC50 is 3.16 µM (active).

Consider `CCOC(=O)c1cc(C#N)c(Oc2ccccc2OC)nc1-c1ccccc1`, for which the AC50 is 6.31 µM (active). Turning to `CCNc1ncc2nc(-c3ccc(F)cc3)c(=O)n(C)c2n1`, the “activity, negative = inhibition” value is 12.1%. Consider `Clc1cccc(C=NC=Nc2cccc(Cl)c2)c1`, for which the concentration at half-maximal activity (AC50) was 10 µM (active). For the molecule `COc1ccc(C=O)cc1COc1ccc(C)cc1[N+](=O)[O-]`, the concentration at half-maximal activity (AC50) was 2.24 µM (active). For `Cc1nc2ccc3nc(NC(=O)c4ccc(S(=O)(=O)N5CCOCC5)cc4)sc3c2s1`, the “activity, negative = inhibition” value was -28.8%.

As for `OCCN1CCN(C(=S)c2ccc(Br)cc2)CC1`, the AC50 was 4.47 µM (active). For `Cn1c(-c2ccccc2)cnc1N`, the “activity, negative = inhibition” value is -26.7%.

As for `O=Nc1c(O)n(Cc2cccc(Cl)c2)c2ccccc12`, the concentration at half-maximal activity (AC50) was 3.55 µM (active). Take `CN1CCN(CC(O)c2ccccc2)CC1` (centres undefined): the “activity, negative = inhibition” value is -12.4%. As for `COC(=O)[C@H]1C[C@@H]1[C@H](NC(=O)c1cccnc1)c1ccccc1`, the “activity, negative = inhibition” value is -11.7%. With `CSc1nnc(-c2ccc(Cl)cc2Cl)o1`, the AC50 is 25.1 µM (active).
